Data from PubChem BioAssay AID504715 (Sanford-Burnham Center for Chemical Genomics, 2011).
The other results are listed elsewhere or left out. A number with no mark means an inactive call.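 Rule for the calls: active = compounds giving 40% or more inhibition at 20 µM in any one of the three replicates; inactive = the rest.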

Biological target: Uracil-DNA glycosylase (Escherichia coli (strain K12)) (UniProt P12295)
Assay: E. coli UDG inhibitors, confirmation, counter-screen for APOBEC3G inhibitor project, biochemical, single concentration, fluorescence, FAM/TAMRA oligo (AID 504715);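 note: plate controls were DMSO wells with UDG and oligo for no effect and DMSO wells lacking both for full effect; inhibitors lower the FAM signal released by uracil excision and alkaline cleavage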
Details: UDG counterscreen, at 20 µM, stronger effect = higher value

Uracil-DNA glycosylase (Escherichia coli (strain K12)), sequence (P12295 whole entry, looked up): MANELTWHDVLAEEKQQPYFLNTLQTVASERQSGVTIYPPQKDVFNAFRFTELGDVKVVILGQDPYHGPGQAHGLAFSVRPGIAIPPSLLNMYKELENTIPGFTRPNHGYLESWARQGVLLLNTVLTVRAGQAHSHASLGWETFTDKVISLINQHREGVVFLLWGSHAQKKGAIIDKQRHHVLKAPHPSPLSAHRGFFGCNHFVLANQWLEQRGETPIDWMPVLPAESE

**Q.** Which inhibition does the source give for `COC(=O)N(c1ccc(OC)cc1)P1(=S)OCCC(C)O1` (stereo unspecified) here?
**A.** Its inhibition is -3.68%.
